Each structure is given as a SMILES string. Several values for one entry are separate records, joined by “and”; a condition that tells them apart may be missing. Equal entries are not always repeated. Compounds without any hit were thinned out: in the full panel of roughly 83,000, 20% have a hit.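 Activity criterion: percent growth below 10, measured after cells in 96-well plates were exposed to a single compound concentration for 48 hours.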 Activity calls are given as the source filed them.

One assay concerns HCC-2998 colon. Kind of assay: NCI-60 one-dose screen, 48 h (100 = growth as untreated, 0 = no growth, -100 = all killed). Conditions: 10 µM. As to the method:
Growth inhibition of the HCC-2998 human tumor cell line is measured as a screen for anti-cancer activity. Cells are grown in 96 well plates and exposed to the test compound for 48 hours. Compounds are tested at a single concentration, which is 10^-5 M for most compounds. The reported endpoint is percent growth (GI% or GIPRCNT), where numbers from 0 - 100% represent growth inhibition, and numbers from -100% - 0 represent cell death. For example, a value of 40 represents 60% growth inhibition. A value of 0 means no net growth occurred over the course of the experiment. A value of -40 indicates 40% of cells at the beginning of the experiment died by the end of the experiment. A value of -100 means all cells are dead at the end of the experiment.
NCI-60 Human Tumor Cell Lines Screen was performed using the standard one-dose NCI protocol, which is described in more detail at https://dtp.cancer.gov/discovery_development/nci-60/default.htm.
Compounds with GIPRCNT values below 10 were considered active. Activity score was based on GIPRCNT using the following formula: […]
Score is 0 for GIPRCNT values of 100 or above, 50 for GIPRCNT values of 0, and 100 for GIPRCNT values of -100.
On to `O=c1ccn2c(n1)OC1CC2OC1COC(c1ccccc1)(c1ccccc1)c1ccccc1` (stereo not given), for which the growth is 106% (inactive).
Regarding `S=c1nc[nH]c2nc[nH]c12`, the growth is 23.2% (inactive).

The same assay, now with this note: 10 µM unless noted.
`CCOC(=O)c1ccncc1`: the growth was 105% (inactive).
Still for that read-out and setting: then `O=C1c2ccccc2CN1c1ccccc1`, with 128% (inactive).
For `CCOC(=O)c1ccc(C(=N)N)cc1`, the growth is 103% (inactive).
As to `CC(=O)Nc1ccc2oc(=O)ccc2c1`, the growth was 110% (inactive).
Take `CC(C)(C(=O)c1cccnc1)c1cccnc1`: the growth is 102% (inactive).
The same measure, in the same setting: then `C/C=C(/C(=O)NC(N)=O)C(C)C`, with 115% (inactive); and `O=C1C(=O)c2ccccc2C(O)=C1CC=C(Cl)Cl`, with 61.8% (inactive) and 64.4% (inactive).
In the case of `O=C(/C=C/C=C/c1ccc2c(c1)OCO2)N1CCCCC1`, the growth was 102% (inactive) and 130% (inactive).
With `O=[N+]([O-])c1ccc(N/N=C/C2CCCCCC2)c([N+](=O)[O-])c1`, the growth is 106% (inactive).
Consider `COc1ccc(CCNC(=S)NN)cc1OC`, for which the growth is 88.8% (inactive).
Same read-out and setting: for `N=C(N)N1CCc2ccccc2C1` the value was 83.2% (inactive) and 99.2% (inactive).
`O=C(O)c1cc(=O)[nH]c(=O)[nH]1`: the growth was 99.3% (inactive).
`CCN(CC)C(=S)SCCO`: the growth was 94.1% (inactive).
For `Clc1ccc(/C=C/c2ccc3ccccc3n2)cc1`, the growth is 7.83% (active) and 104% (inactive) and 91.5% (inactive).
Same read-out and setting: for `COc1ccc(-n2[nH]c3c(cnc4ccccc43)c2=O)cc1` the value was 69.2% (inactive) and 107% (inactive); for `COCCCNC1=C(C#N)C(=O)NC(c2cccs2)S1` (stereo not given), 108% (inactive).
On to `CC1NC(C)c2ccc3ccccc3c2O1` (stereo not given), for which the growth was 110% (inactive).
As for `O=C(O)C#Cc1ccc(Cl)cc1`, the growth is 108% (inactive).
Take `OCc1ccccc1F`: the growth is 93.2% (inactive).
Take `N#Cc1c(N)nc2c(c(-c3ccc(Cl)cc3)nn2-c2ccccc2)c1C#N`: the growth was 111% [100 µM] (inactive).
For the compound `CCOC(=O)C(N)Cc1cc(I)c(O)c(I)c1` (stereo not given), the growth is 104% (inactive) and 96.6% (inactive).
Consider `Cc1cc2ccccc2c2cc3ccccc3cc12`, for which the growth was 92.5% (inactive).
As for `OCc1cccc(F)c1`, the growth is 99.4% (inactive).
Turning to `NCCSSC/C=C\CSSCCN`, the growth is 112% (inactive).
Take `CCN(CC)CCO/N=C1\CC(c2ccc(OC)c(OC)c2)Oc2ccccc21` (stereo not given): the growth is 109% (inactive).
The same measure, in the same setting: for `CCN(CC)Cc1cc2[nH]c3c4ccc(Cl)cc4ncc3c2cc1OC` the value was 83.6% (inactive) and 101% (inactive).
Same read-out and setting: for `O=C(NC(=O)c1ccc(F)c(Cl)c1)NC1CC1` the value was 96.2% (inactive) and 106% (inactive).
Same read-out and setting: then `Nc1ccccc1SC(CC(=O)c1ccccc1)c1cccc([N+](=O)[O-])c1` (stereo not given), with 110% (inactive); and `O=c1[nH]nnc2cc(Cl)ccc12`, with 109% (inactive) and 98.7% (inactive).
On to `CC1CCC(=O)N1c1ccc(N)cc1` (stereo not given), for which the growth is 98.8% (inactive).
`CC(=O)Oc1cc(C(C)C)c(OCCN(C)C)cc1C`: the growth was 99.6% (inactive) and 113% (inactive).
`C(=N\OCCc1ccccc1)/c1ccccn1`: the growth is 105% (inactive) and 104% (inactive).
Take `CCCC(=O)OCC(COC(=O)CCC)OC(=O)CCC`: the growth was 95.3% (inactive).
Consider `Cc1cc(Cl)nc(Nc2ccccc2)n1`, for which the growth is 98.6% (inactive).
For `S=c1ccc2ccccc2[nH]1`, the growth was 111% (inactive) and 107% (inactive).
As to `C/C=C/C(=O)OCCCCCCCCCCCC`, the growth is 130% (inactive).

Still in this assay, the particulars now being: 50 µM.
For the compound `S=c1nc[nH]c2nc[nH]c12`, the growth is 31% (inactive).

Staying with this assay, now noted: 100 µM.
Consider `O=c1ccn2c(n1)OC1CC2OC1COC(c1ccccc1)(c1ccccc1)c1ccccc1` (stereo not given), for which the growth was 100% (inactive).

The values above are taken from PubChem BioAssay (NCI).
